# Reference: ChEMBL document CHEMBL4513216, “Probing the Open Global Health Chemical Diversity Library for Multistage-Active Starting Points for Next-Generation Antimalarials” (ACS Infect Dis, 2020)
# Screen size: about 68,000 compounds; about 2,700 (4%) showed an effect of 50% or more. For the sample, strong results were picked, then their nearest neighbours and some compounds at random.
# Tested on: Plasmodium berghei
# Test: Screen against P. berghei liver stage (PbLuc), transformed with Luciferase, at 2uM
# Type: functional, HepG2
# Details: tested at 2 uM
row,Compound,INHIBITION
1,CCn1cnnc1CNC(=O)N(C)Cc1ccc2c(c1)OCO2,-19.35%
2,COCCNC1(c2ccc(Cl)cc2)CCOCC1,60.9%
3,CC(C)C(=O)N1Cc2ccccc2CC2(CCCCN2C)C1 (centres undefined),6.2%
4,Fc1ccccc1C1(CNC2CCOC3(CCOCC3)C2)CCCC1 (centres undefined),-27.61%
5,Cc1ccc2c(c1)N(C(=O)C1CCCOC1)CCC2 (centres undefined),-13.38%
6,CN1CCCCC1c1ncc2c(n1)CCN(Cc1ccc(Cl)c(F)c1)C2 (centres undefined),56.99%
7,CC(C)n1c(C2CCCN(Cc3ccnn3C)C2)nc2ccccc21 (centres undefined),16.87%
8,Cc1ccc(C(=O)N2CCc3ncnc(C)c3CC2)o1,32.97%
9,Cn1ccc(C(=O)NCc2ccc(N3CCCCC3)nc2)cc1=O,26.06%
10,COCCN(Cc1ccoc1)S(=O)(=O)c1ccc(OC)c(Cl)c1,1.04%
11,Cc1cccc(CN2CCC3(CCCN(C(=O)N(C)C)C3)C2=O)n1 (centres undefined),51.81%
12,CC(C)CN1CC[C@@H]2[C@H](CC1)N(S(C)(=O)=O)CCS2(=O)=O,30.95%
13,CCc1nnc2n1CCN(C=C1NN=C(c3occc3C)O1)C2,-27.57%
14,Cn1c(CN2CCCCCC2)cc(=O)c(O)c1CN1CCCC1,29.19%
15,CCn1nc(CC(C)C)cc1C(=O)NCC(F)(F)F,1.04%
16,CC(C)CN1CCC(c2nnc(CN3CCCC3)n2C2CC2)CC1,8.03%
17,CCC(CC)n1nc(C)cc1NC(=O)CC1CCOCC1,-28.5%
18,Cc1cc(C2CCCN(CCc3ccccn3)C2)n[nH]1 (centres undefined),-12.48%
19,COc1ccc(-c2noc([C@@H]3C[C@@H](O)CN3C3CCOCC3)n2)cc1,38.62%
20,CN(C)CC(=O)N1CCC2(CC(=O)N(c3cccc(C#N)c3)C2)C1 (centres undefined),-3.08%
21,CCCC1COCCN1Cc1ccc(C(=O)O)cc1 (centres undefined),55.7%
22,CCNc1nc2c(s1)C(=O)CN(C(=O)NCc1ccccc1)C2,52.01%

row,Compound,INHIBITION
1,Cc1ccc2oc(SCC(N)=O)nc2n1,-30.1%
2,CNC(=O)c1ccc(C(=O)N2CCCCC2Cn2cc(C)cn2)cn1 (centres undefined),61.96%
3,COc1nn(C)c2c1CCCN(S(=O)(=O)c1cccc(C)c1)C2,23.43%
4,O=C(c1ccc(-c2nc[nH]n2)cc1)N1CC[C@H](CO)[C@@H](O)C1,-94.13%
5,COc1cc(C(=O)NC(C)C)nc2c(C)cc(F)cc12,35.91%
6,CC(C)Nc1cc(N2CCC(n3cc(C4CC4)nn3)CC2)ncn1,-46.8%
7,Cc1nc(C)n(CC2CN(S(C)(=O)=O)Cc3nccn3C2)n1 (centres undefined),26.66%
8,Cc1cc(C[S+]([O-])CC(=O)NCC(C)C)no1 (centres undefined),-10.66%
9,CC(C)NC(=O)N1CCC2(CCC(=O)N2CCN(C)C)CC1,16.12%
10,c1ccc(Cc2nc(CNC3CCOC4(CCOCC4)C3)no2)cc1 (centres undefined),1.06%
11,COc1ccc(-n2ccc(C(=O)NCCN3CCCCCC3)n2)cc1,23.42%
12,CC(=O)N1CCC(c2nn(C)c(=O)n2-c2ccccc2)CC1,64.06%
13,Cc1ccccc1CN(C)C(=O)CN1CCOC(Cn2cncn2)C1 (centres undefined),2.07%
14,COc1ccccc1C1(CNc2cc(C(=O)N(C)C)ccn2)CC1,33.78%
15,Cc1cc(C)c(CNC(=O)NCc2nnc3n2CCCC3)c(=O)[nH]1,-47.98%
16,CC(=O)N1CCN(C(=O)C2CCN(c3cccnn3)C2)CC1 (centres undefined),-4.8%
17,CCOc1ncccc1C(=O)N1CCCC(n2nc(C)cc2C)C1 (centres undefined),58.29%
18,Cc1cc(C(=O)N(C)Cc2cccs2)nc(N2CCCCC2)n1,-14.24%
19,Cc1nnsc1C(=O)N1C[C@@H]2CC[C@H]1CN(c1cnccn1)C2,28.73%
20,CN(C)c1ncc(CNC(=O)Nc2ccc(C(F)(F)F)cc2)n1C,47.59%
21,CC(=O)N(CCc1nc(-c2cc(C(N)=O)oc2C)cs1)C(C)C,10.22%
22,CCN(CC)CCCNC(=O)c1nn(CC)cc1Cl,24.34%

row,Compound,INHIBITION
1,O=C(c1cccnc1)N1CCC2(CCN(C(=O)c3ccco3)CC2)C1,14.52%
2,Cc1cccc(CN2CCc3onc(CO)c3C2)n1,52.12%
3,Cc1ccsc1-c1nccn1CCN(C)S(C)(=O)=O,4.48%
4,Cc1ncsc1CN1Cc2cn(C)nc2C(COCC2CC2)C1 (centres undefined),-64.59%
5,Cc1ccc2c(c1)CN(CC(=O)NCCc1ccc(F)cc1)CC(C)O2 (centres undefined),-16.71%
6,Cc1cc(OCC(=O)N2CCCC(c3ccn[nH]3)C2)no1 (centres undefined),24.31%
7,CCOCCN1CCN(c2ccc(C#N)cn2)CC1,13.14%
8,CNC(=O)CCNC(=O)c1ccccc1N1CCOCC1,-23.9%
9,O=C1CCC[C@]2(CN(S(=O)(=O)N3CCCCC3)C[C@H]2c2cccnc2)N1,-0.64%
10,Cc1ccc2c(c1)C(NCc1ncnn1C)CC2 (centres undefined),38.67%
11,C[C@H](O)CNc1cc(-c2ccccc2)ncn1,59.56%
12,Cc1ccc(N2CC[C@H]3O[C@@H](C(=O)NCc4ccco4)CC[C@H]32)nn1,4.64%
13,O=C(c1ccoc1)N1CCCC2(CCC(=O)N2Cc2ccncc2)C1 (centres undefined),3.56%
14,CCn1cc(NC(=O)C(C)n2ncc(Cl)c2C)c(C(=O)NC)n1 (centres undefined),-28.77%
15,Cc1cc(C)c(CNC(=O)NCc2ccncc2)c(=O)[nH]1,26.76%
16,Cc1cnn(CC2CCCN2Cc2nc3ccccc3n2C)c1 (centres undefined),9.9%
17,CN(C)CCN1CCO[C@H]2CCN(C(=O)c3cccs3)CC[C@@H]21,33.11%
18,CC(C)c1nn(C)c(N(C)C)c1CNCc1cccnc1N(C)C,39.54%
19,O=C(NCCc1nnc2n1CCC2)NCC1(c2ccccc2)CC1,-1.32%
20,Cc1cnn(C2CCCN(C(=O)Cc3ccc4c(c3)CCO4)C2)c1 (centres undefined),11.95%
21,Cc1cc(C(=O)N2CCCC2)ccc1NCc1nc(CC(C)C)no1,58.05%
22,O=C(c1[nH]nc2c1CCCC2)N1CCC(OCCN2CCCCC2)C1 (centres undefined),8.14%

row,Compound,INHIBITION
1,CC(C)c1ccc(CCC(=O)N(C)C2CCN(C)C2=O)cc1 (centres undefined),71.91%
2,Cc1cccc(S(=O)(=O)N2CC[C@H]3[C@H]2CCN3c2ncccn2)c1,29.19%
3,Nc1nccc(C2CCCCN2Cc2cccc(F)c2)n1 (centres undefined),25.72%
4,CN(C)CCN1CCc2ncc(CN(C)Cc3ccco3)n2CC1,52.05%
5,COc1ccc(-c2nnc(CNCCn3cccn3)o2)cc1,-16.99%
6,CC(=O)N1CCCCCC1C1CCN(Cc2nnc(C(C)(C)C)o2)CC1 (centres undefined),30.82%
7,CC(O)CN1CCN(Cc2nnc(C3CC3)o2)CC1 (centres undefined),7.54%
8,CCc1nc(CNC(C)c2cccc(N3CCCC3=O)c2)cs1 (centres undefined),0.45%
9,Cc1ccc(CNCC2CNc3cc(C)nn3C2)cn1 (centres undefined),4.19%
10,NC(=O)C(NC(=O)CSCc1ccc(Cl)s1)c1ccccc1 (centres undefined),28.04%
11,COc1nccnc1N1CCCC2(C1)C(=O)N(C)c1ccccc12 (centres undefined),-8.8%
12,NCC1CCCCN1Cc1cc(O)c2cccc(F)c2n1 (centres undefined),-20.95%
13,CCOC(=O)CCNC(=O)c1cc(Cl)cc2cccnc12,-14.21%
14,CC(C)COCCCNC(=O)c1cccnc1N1CCOCC1,-32.12%
15,O=C(CC1CC1)N[C@@H]1CN(Cc2ccncc2)C[C@@H]2CCCO[C@@H]21,29.01%
16,Cc1cc(CN(C)C2CCCN(Cc3noc(C)n3)C2)on1 (centres undefined),-2.71%
17,CS(=O)(=O)N[C@@H]1CCN(Cc2nccs2)[C@H]1Cc1ccncc1,-11.68%
18,Cc1cnc(NC(=O)c2ccc(-n3ncc(C#N)c3N)cc2)s1,-50.69%
19,O=C(Nc1cc(F)ccc1OCC1CCCO1)NC1CC1 (centres undefined),56.62%
20,O=C(C1=CCCC1)N1C[C@H](OCc2cccnc2)[C@H]2OCCC[C@H]21,31.46%
21,O=C(c1ccc(=O)[nH]c1)N1CCC(Oc2cccc(C(F)(F)F)c2)CC1,57.75%
22,CC(C)c1nc(C2CCCN(C(=O)CCCn3cncn3)C2)no1 (centres undefined),-45.72%

row,Compound,INHIBITION
1,Cc1cc(NS(=O)(=O)CC2CCCCO2)ccc1F (centres undefined),-40.47%
2,c1ccc(CCNC2CCc3ncnn3C2)nc1 (centres undefined),-56.99%
3,O=C1NCCO[C@H]2CN(C(=O)CCc3ccccc3Cl)CC[C@@H]12,46.58%
4,CC[C@@H](c1ccccc1)n1c(C2CC2)n[nH]c1=O,43.05%
5,CSc1nccc(N2CCC(NCc3ccc4nsnc4c3)CC2)n1,-60.25%
6,O=C(NCC1CCCO1)c1nc2c(s1)CCCN2Cc1ccccc1 (centres undefined),29.3%
7,CC[C@@H]1N(Cc2ccsc2)CCC[C@]12CCC(=O)N2C,62.46%
8,O=c1cccnn1CC1CN(CC2CCCC2)Cc2nccn2C1 (centres undefined),52.83%
9,O=C(Cc1ccc(CO)cc1)N1CCN(c2ccccc2Cl)C(=O)C1,47.76%
10,CC(C)c1ccc(OCC(=O)NS(=O)(=O)c2cccnc2)cc1,-1.85%
11,CC(CCNC(=O)NCCc1ccc(S(N)(=O)=O)cc1)c1ccccc1 (centres undefined),23.76%
12,Cc1cc(C(=O)NCC2OCCc3cn(CC4CC4)nc32)c(C)[nH]1 (centres undefined),-28.58%
13,Cc1ccc(C)c(OCc2cc(C(=O)N(C)Cc3cnn(C)c3)no2)c1,28.17%
14,COc1ccc(OC)c(C2CCN(C(=O)C3CCC(O)CC3)C2)c1 (centres undefined),55.36%
15,COc1cccc2c1OCC(CNC(=O)Cn1ccnc1C)C2 (centres undefined),50.32%
16,c1cnnc(N2CCCC2CNCc2cscn2)c1 (centres undefined),4.19%
17,CNC(=O)C1(C)CN(S(=O)(=O)c2cccc(OC)c2)CCO1 (centres undefined),-4.78%
18,CN(C)Cc1ccccc1Cn1cncc1-c1cnn(C)c1,55.3%
19,CNc1ncc(CN(C)C(=O)c2cccc(CC3CCNCC3)c2)cn1,52.98%
20,Cc1ccc(NC(=O)N(C)C)c(C(=O)OCC(=O)NC2CCCC2)c1,49.71%
21,COc1nc2c(cc1C(=O)N1C[C@@H](N)C[C@H]1C(=O)NC(C)C)CCC2,63.17%
